# “And” between values parts separate entries of the source, which are not always exact repeats. Identical values can stand only once. Results filed as inconclusive are left out. A call without a number means that no potency is given here. The source made the active and inactive calls. Unless noted, calls follow the shape of the dose curve; as a rule, active = well fitted curve in the direction sought with a large enough effect; inconclusive = small, poorly fitted or top-dose-only effect, or another doubt; inactive = no such curve, though single readings can be large; an effect the other way counts as inactive or inconclusive.
# How the values were obtained:
# [1] = molecular target: Voltage-gated inwardly rectifying potassium channel KCNH2 (Homo sapiens) (UniProt Q12809); test: qHTS Assay for Small Molecule Inhibitors of the Human hERG Channel Activity (AID 588834);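 also: lower thallium flux fluorescence means stronger hERG block; nearly all actives have a fitted effect of over 50% in size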; also: potency is read from the fitted curve at half-maximal effect
# In short: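 Homogeneous FluxOR thallium flux assay using hERG-expressing U2OS cells (BacMam). Compound treatment about 10 minutes preceded stimulation; reduced fluorescence taken as channel block.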
# [2] = molecular target: Luciferin 4-monooxygenase (Photinus pyralis) (UniProt P08659); test: Biochemical firefly luciferase enzyme assay for NPC (AID 624030); also: nearly all actives have a fitted effect of over 70% in size; also: potency is read from the fitted curve at half-maximal effect
# In short: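 Purified P. pyralis luciferase at 10 nM in 50 mM Tris Acetate (final), luminescence read within 5 minutes of enzyme addition to compounds. Activity normalised to PTC124 versus DMSO; concentration-response curves classed by r2, magnitude and activity.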
# [3] = S16 Schwann cell PMP22 intronic element firefly luciferase assay (AID 624032); also: nearly all actives have a fitted effect of over 30% in size; also: potency is read from the fitted curve at half-maximal effect
# In short: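 Rat S16 Schwann cells stably carrying firefly luciferase driven by a PMP22 intronic element, in 10% FBS, treated 24 h at 37 C. ONE-Glo luminescence normalized to PTC124 control and DMSO (0%); curves classed by r2, magnitude and activity.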
# [4] = S16 Schwann cell viability assay (CellTiter-Glo assay) (AID 624031); also: nearly all actives have a fitted effect of over 70% in size; also: potency is read from the fitted curve at half-maximal effect
# In short: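 Rat S16 Schwann cells without reporter constructs received compound or DMSO for 24 h at 37 °C under 5% CO2. Cellular ATP was then quantified by CellTiter-Glo luminescence, with vehicle wells defined as 0% activity and cell-free wells as reference.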
# [5] = S16 Schwann cell PMP22 intronic element beta-lactamase assay (AID 624044; calls by dose curve; also: nearly all actives have a fitted effect of over 15% in size); conditions: S16 rat Schwann cells, PMP22 element beta-lactamase FRET, 24 h; ratio activity, negative = inhibition: at 38.3 µM (top of the series) unless noted
# In short: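 Beta-lactamase reporter under a PMP22 intronic regulatory element in stable S16 rat Schwann cells; 24 h compound exposure. 460 nm blue signal normalized between DMSO (0%) and potassium clavulanate, with 535 nm FRET tracking viability; curves classed by r2 and response.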
# Voltage-gated inwardly rectifying potassium channel KCNH2 (Homo sapiens), sequence (Q12809 whole entry, looked up): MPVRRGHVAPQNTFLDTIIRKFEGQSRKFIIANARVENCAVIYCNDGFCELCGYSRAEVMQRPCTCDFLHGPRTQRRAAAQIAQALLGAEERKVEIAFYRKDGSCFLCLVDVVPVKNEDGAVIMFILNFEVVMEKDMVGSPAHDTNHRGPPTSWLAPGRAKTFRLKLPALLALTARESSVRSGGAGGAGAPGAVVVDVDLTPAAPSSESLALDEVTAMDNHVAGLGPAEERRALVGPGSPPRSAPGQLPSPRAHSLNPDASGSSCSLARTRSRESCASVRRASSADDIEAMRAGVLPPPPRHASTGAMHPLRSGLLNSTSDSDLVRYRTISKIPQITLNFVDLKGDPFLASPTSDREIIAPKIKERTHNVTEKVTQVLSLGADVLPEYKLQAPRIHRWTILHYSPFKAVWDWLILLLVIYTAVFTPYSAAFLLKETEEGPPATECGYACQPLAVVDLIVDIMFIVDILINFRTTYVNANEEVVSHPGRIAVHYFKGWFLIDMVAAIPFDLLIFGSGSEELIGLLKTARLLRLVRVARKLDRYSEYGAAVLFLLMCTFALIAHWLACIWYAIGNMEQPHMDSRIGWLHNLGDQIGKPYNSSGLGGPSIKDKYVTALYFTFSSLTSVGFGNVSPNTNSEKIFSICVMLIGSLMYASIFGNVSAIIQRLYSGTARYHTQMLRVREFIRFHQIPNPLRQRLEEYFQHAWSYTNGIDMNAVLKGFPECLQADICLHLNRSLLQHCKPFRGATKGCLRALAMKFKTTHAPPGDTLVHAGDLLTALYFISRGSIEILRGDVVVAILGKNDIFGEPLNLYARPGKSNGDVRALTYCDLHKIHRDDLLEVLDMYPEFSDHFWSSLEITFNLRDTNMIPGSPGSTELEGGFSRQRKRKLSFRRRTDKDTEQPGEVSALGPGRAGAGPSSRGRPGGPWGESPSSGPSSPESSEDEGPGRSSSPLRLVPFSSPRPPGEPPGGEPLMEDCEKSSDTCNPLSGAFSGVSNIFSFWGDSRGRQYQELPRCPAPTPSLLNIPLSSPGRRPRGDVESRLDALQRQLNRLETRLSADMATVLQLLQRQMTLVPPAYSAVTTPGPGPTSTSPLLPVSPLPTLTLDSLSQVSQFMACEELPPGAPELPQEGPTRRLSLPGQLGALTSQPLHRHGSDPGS
# Luciferin 4-monooxygenase (Photinus pyralis), sequence (P08659 whole entry, looked up): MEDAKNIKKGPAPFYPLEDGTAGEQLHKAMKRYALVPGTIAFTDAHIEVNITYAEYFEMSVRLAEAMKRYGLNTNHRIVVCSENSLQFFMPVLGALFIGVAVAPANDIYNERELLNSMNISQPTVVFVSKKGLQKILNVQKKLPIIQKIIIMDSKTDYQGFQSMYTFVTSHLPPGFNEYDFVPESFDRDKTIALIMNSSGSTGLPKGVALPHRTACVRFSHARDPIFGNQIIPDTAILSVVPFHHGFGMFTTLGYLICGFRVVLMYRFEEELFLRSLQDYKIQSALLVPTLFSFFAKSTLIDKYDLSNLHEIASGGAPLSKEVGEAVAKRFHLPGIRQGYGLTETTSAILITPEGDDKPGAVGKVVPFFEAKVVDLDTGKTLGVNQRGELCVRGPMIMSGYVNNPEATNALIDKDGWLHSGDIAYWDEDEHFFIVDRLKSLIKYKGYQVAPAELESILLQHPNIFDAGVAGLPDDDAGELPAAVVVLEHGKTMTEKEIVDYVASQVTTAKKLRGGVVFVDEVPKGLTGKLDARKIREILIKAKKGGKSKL
SMILES,Potency [1],Potency [2],Potency [3],Potency [4],"ratio activity, negative = inhibition [5]"
Cc1cc(C)c(NC(=O)C[C@H](CC(=O)O)c2cccc3ccccc23)c(C(=O)N2CCC3(CCCC3)CC2)c1,inactive,inactive,inactive,,
COc1ccc(/C=C/C(=O)O)cc1,inactive,inactive,,inactive,1.76% (inactive)
CC(=O)N=c1sc(S(N)(=O)=O)nn1C,inactive,inactive,inactive,,
CCc1ccc(S(=O)(=O)O)cc1,inactive,inactive,,inactive,-9.66% (inactive)
OC/C=C/c1ccccc1,inactive,inactive,,inactive,-1.9% (inactive)
CCCCCCCCCCCCOCCCN,inactive,inactive,inactive,,
O=[n+]1ccn([O-])c2ccccc21,inactive,inactive,inactive,,
CC(C)CCC[C@@H](C)[C@H]1CC[C@H]2[C@@H]3CC[C@@H]4C[C@H](O)CC[C@]4(C)[C@H]3CC[C@]12C,inactive,inactive,inactive,,
Cc1cc(-c2ccc(N=Nc3ccc4c(S(=O)(=O)O)cc(S(=O)(=O)O)c(N)c4c3O)c(C)c2)ccc1N=Nc1ccc2c(S(=O)(=O)O)cc(S(=O)(=O)O)c(N)c2c1O,inactive,28.7 µM (active) and 14.4 µM (active),8.09 µM (active),,
CN1CCCC(CN2c3ccccc3Sc3ccccc32)C1 (configuration not stated),12.6 µM (active),inactive,inactive,,
CC(C)OC(=O)Nc1ccc2nc(-c3cscn3)[nH]c2c1,inactive,9.07 µM (active),inactive,,
Cc1ncc(C[n+]2csc(CCOP(=O)(O)O)c2C)c(N)n1,inactive,inactive,,inactive,-8.96% (inactive)
CCOC(=O)C1=C(COCCN)NC(C)=C(C(=O)OC)C1c1ccccc1Cl (configuration not stated),,inactive,inactive,,-3.48% (inactive)
CC(C)(CO)[C@@H](O)C(=O)NCCC(=O)NCCSSCCNC(=O)CCNC(=O)[C@H](O)C(C)(C)CO,,inactive,inactive,inactive,2.37% (inactive)
COc1ccc(/C=C/C(=O)OCCC(C)C)cc1,,11.4 µM (active),inactive,inactive,
Cc1ncc(C[n+]2csc(CCOP(=O)(O)OP(=O)(O)O)c2C)c(N)n1,,inactive,inactive,inactive,-0.395% (inactive)
CC(C)=CCC/C(C)=C/C=C/C(C)=C/C=C/C(C)=C/C=C/C=C(C)/C=C/C=C(C)/C=C/C=C(\C)CCC=C(C)C,,inactive,inactive,inactive,
CCN(CC)CCC(=O)N1c2ccccc2Sc2ccc(C(F)(F)F)cc21,,inactive,,inactive,-1.58% (inactive)
CCC(Cc1c(I)cc(I)c(O)c1I)C(=O)O (configuration not stated),inactive,,inactive,inactive,3.55% (inactive)
COc1ccc(C(=O)c2ccc(C)cc2)c(O)c1,,14.4 µM (active),,inactive,6.33% (inactive)
O=C1c2ccccc2C(=O)C1c1ccc(Cl)cc1,inactive,,,inactive,-9.28% (inactive)
CN(C)CCCSc1ccccc1NC(=O)/C=C/c1ccccc1,,inactive,,inactive,
O=P(O)(O)OP(=O)(O)O,,inactive,1.81 µM (active),inactive,
C(=C\c1ccncc1)/c1ccccc1,inactive,,inactive,,-6.31% (inactive)
O=C1c2ccccc2C(=O)c2c1ccc(O)c2O,,,inactive,,0.767% (inactive)
O=C(OC1C[C@@H]2CC3C[C@H](C1)N2CC3=O)c1c[nH]c2ccccc12 (some centres not stated),,inactive,inactive,inactive,-0.0634% (inactive)
NCC(O)CC(=O)O (configuration not stated),,inactive,inactive,inactive,4.25% (inactive)
CN(C)CCC=C1c2ccccc2C(C)(C)c2ccccc21,,inactive,,,-0.444% (inactive)
C[C@]12CCC(=O)C[C@@H]1CC[C@@H]1[C@@H]2CC[C@]2(C)C=CC[C@@H]12,,inactive,inactive,inactive,4.94% (inactive)
NC(=S)N=Nc1ccc(NN=C(N)N)cc1,,11.4 µM (active),,10.2 µM (active),-3.68% (inactive)
